Compound activity: PubChem, National Center for Advancing Translational Sciences (NCATS)
The list is not random: actives were taken first. Their share in the collection is about 1.2%.
PGK inhibitor = inhibitors of T. brucei phosphoglycerate kinase. P07378. PGK/GAPDH coupled, Kinase-Glo luminescence, 60 min. Potency, µM (titrated, usually from 57.5 µM), hits mostly inhibitors. 0.043% of 380,000 active; also: nearly all actives have a fitted effect of over 60% in size
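Recombinant glycosomal PGK reaction used 1,3-bisphosphoglycerate generated in-well by GAPDH (100nM final) in 100mM TEA pH 7.6, 5mM MgCl2, 0.01% Tween-20. After 60 minutes at room temperature, ATP was read by Kinase-Glo Plus luminescence end-point.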
PI4K2A inh = blocks human PI4K2A kinase activity. Q9BTU6. purified PI4K2A, ADP-Glo luminescence, 1 h; active compounds read low. activity change, negative = inhibition, % at 76.9 µM. 0.13% of 420,000 active; in the data active = activity change below about -50%; inconclusive = mostly about -30% to -49%
Target sequence (Q9BTU6 whole entry, looked up): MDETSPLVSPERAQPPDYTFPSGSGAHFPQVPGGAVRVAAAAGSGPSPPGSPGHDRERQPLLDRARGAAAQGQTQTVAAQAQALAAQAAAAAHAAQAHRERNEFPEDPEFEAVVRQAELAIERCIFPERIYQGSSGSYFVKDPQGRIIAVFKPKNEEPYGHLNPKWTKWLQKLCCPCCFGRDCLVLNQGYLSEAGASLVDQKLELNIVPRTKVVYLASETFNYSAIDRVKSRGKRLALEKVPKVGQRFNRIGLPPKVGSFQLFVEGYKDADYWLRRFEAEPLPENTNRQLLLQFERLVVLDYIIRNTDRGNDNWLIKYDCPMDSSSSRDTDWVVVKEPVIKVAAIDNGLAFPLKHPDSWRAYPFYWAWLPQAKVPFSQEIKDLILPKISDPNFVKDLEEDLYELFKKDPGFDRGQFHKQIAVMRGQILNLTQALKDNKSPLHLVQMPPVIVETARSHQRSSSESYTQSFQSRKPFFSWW
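PI4K2A activity was measured by ADP-Glo luminescence: enzyme (4 ug/mL stock) and phosphatidylinositol (1.2 mM stock) in Tris pH 7.5/MgCl2/EGTA/Triton X-100 buffer were reacted with ATP (300 microM stock) for one hour at ambient temperature.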
KAT2A inh = GCN5L2 (KAT2A) acetyltransferase inhibition; GCN5L2 HAT assay, ThioGlo1 CoA-SH fluorescence; Q92830; Potency, µM (highest dose often 58.9 µM), usual class: inhibitors; 0.21% of 390,000 active; AID 504327
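Free CoA generated was detected with ThioGlo1 (50uM) fluorescence at Ex340nm/Em540nm, read immediately and after 20 min at room temperature. Enzyme, 20 nM in HEPES pH 7.5 buffer, saw compounds 15 min before adding 75uM H3(1-25) peptide and 70uM acetyl-CoA.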
GoLoco inh red = inhibitors of human Gai1-RGS12 GoLoco interaction (red fluorophore); P63096; Gai1:RGS12 GoLoco peptide FP, rhodamine, 10 min; Potency, µM (series often up to 61.6 µM), actives largely listed as inhibitors; 0.44% of 230,000 active; AID 880; active = well fitted inhibition curve with a large enough effect, not every such curve was filed as active; inactive = no such curve, though single readings can be large or run the other way; also: nearly all actives have a fitted effect of over 30% in size
Pin1 inhibitor = human Pin1 inhibition; Potency, µM (titrated, usually from 115 µM), actives largely listed as inhibitors; Pin1 FP peptide displacement, HiFluor488, 10 min; 0.009% of 390,000 active; active = well fitted inhibition curve with a large enough effect in the polarisation, with a control signal flat, not every such curve was filed as active; inconclusive = small, poorly fitted or top-dose-only effect, or effect the other way, or a change in a side signal; inactive = no such curve, though single readings can be large or run the other way; the % refers to the polarisation
Target sequence (Q13526 whole entry, looked up): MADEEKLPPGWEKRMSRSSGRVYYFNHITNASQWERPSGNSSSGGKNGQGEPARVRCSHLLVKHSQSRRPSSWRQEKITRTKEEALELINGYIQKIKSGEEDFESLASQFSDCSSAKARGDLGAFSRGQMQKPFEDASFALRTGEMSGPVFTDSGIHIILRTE
PI5P4Ka inh = inhibitors of human PI5P4K alpha; P48426; PI5P4Kalpha enzyme, ADP-Glo luminescence, 60 min; active compounds read low; max response, %; 1.2% of 330,000 active; active = max response of -50% or lower; inconclusive = between -30% and -50%; inactive = -30% or higher; also: value at the top dose of about 77 µM
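PI5P4Kalpha ADP-Glo assay; 5 microM ATP final; 60 min RT reaction; HEPES pH 7.4/EGTA/CHAPS, 5% DMSO; controls lacking substrate or enzyme; luminescent end-point.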
Hits are given with their value; i = inactive; ? = inconclusive; nt = no result given; [ ] = remark or other dose. Unless noted, calls follow the shape of the dose curve; as a rule, active = well fitted curve in the direction sought with a large enough effect; inconclusive = small, poorly fitted or top-dose-only effect, or another doubt; inactive = no such curve, though single readings can be large; an effect the other way counts as inactive or inconclusive.

SMILES	PGK inhibitor	PI4K2A inh	KAT2A inh	GoLoco inh red	Pin1 inhibitor	PI5P4Ka inh
CCCc1cc2c(OC(=O)CC)c(-c3ccc(C(=O)OCC)o3)c(=O)oc2cc1OC	i	i	i	i	i	-65
NC(=S)NNC(=S)Nc1ccccc1	i	i	i	i	i	-70
CCC(=O)O[C@H]1C(O[C@@H]2C(C)[C@H](O[C@H]3C[C@@](C)(OC)C(O)C(C)O3)C(C)C(=O)OC(CC)[C@@](C)(O)C(O)[C@H](C)C(=O)C(C)C[C@]2(C)O)OC(C)CC1N(C)C (stereo partly specified)	nt	nt	7.1µM	i	nt	nt
N#C/C(=C/c1cn[nH]c1-c1ccc(Br)cc1)C(=O)O	i	i	i	i	i	-76
CCC(C)(C)NC(=O)CN(C(=O)CCC(=O)Nc1ccccn1)c1ccc(F)c(Cl)c1	i	i	i	i	i	i
COc1cccc2c1C(=O)c1c(O)c3c(c(O)c1C2=O)C[C@@](O)(C(=O)CO)C[C@@H]3OC1CC(N)C(O)C(C)O1 (stereo partly specified)	i	i	i	i	?	i
CN(C)c1ccc(C(=S)N2CCN(c3ccc([N+](=O)[O-])cc3)CC2)cc1	i	i	?	20µM	i	i
O=C(CCN1C(=O)/C(=C/c2ccco2)SC1=S)Nc1ccc(C(=O)O)c(O)c1	?	i	i	nt	?	-62.6
COC(=O)c1ccc2c(c1)C(=O)/C(=C/c1ccc(O)cc1)O2	i	i	i	i	?	i
COc1ccc(-n2nc(C(=O)NCC(=O)N3CCCCCC3)c3ccccc3c2=O)c(OC)c1	i	i	i	nt	i	i
CCC(=O)Nc1ccc2c(c1)nc(CN1CCN(C(C)=O)CC1)n2C	i	i	32µM	i	i	i
Cc1ccc(NC2CNC(=O)NC2=O)cc1C (stereo unspecified)	i	i	nt	nt	i	i
O=C(/C=C/c1ccco1)Nc1cccc(NC(=O)/C=C/c2ccco2)n1	i	i	i	i	i	-58.4
CCn1c(C)c2c([n+]1CC)CC(C)(C)CC2=O	i	i	i	11µM	i	nt
Clc1cccc(CNC2CCC23CCCCC3)c1 (stereo unspecified)	nt	i	nt	nt	nt	nt
O=[N+]([O-])c1ccccc1Oc1ccccc1Cl	i	i	i	i	i	i
Cc1ccc(S(=O)(=O)N/N=C/c2ccc(OCC(=O)N3CCOCC3)cc2)cc1	i	i	i	i	i	i
C=CCNC(=O)NC(=O)COC(=O)/C=C/c1cccc([N+](=O)[O-])c1	i	i	i	i	i	-83
O=c1[nH]c(Nc2ccc(F)cc2)cc2ccccc12	i	-51	i	i	?	nt
CNC(=S)NNC(=O)c1cccn(Cc2ccc(Cl)cc2Cl)c1=O	nt	nt	0.56µM	i	nt	nt
CC(=O)N(CC(=O)Nc1nn(-c2ccccc2)nc1C(N)=O)Cc1ccccc1	i	i	i	i	i	nt
COc1ccccc1/C=c1\sc2nc(-c3ccccc3OC)nn2c1=O	i	i	i	i	i	i
COc1ccc(NC(=O)C2CC(=O)N(Cc3ccco3)C2)cc1Cl (stereo unspecified)	i	i	i	nt	i	i
CCc1ccccc1NC(=O)CSc1nc2[nH]c(=O)cc(O)c2s1	i	i	i	nt	i	?
COC(=O)c1nnn(-c2ccc(Br)cc2)c1C(=O)OC	i	i	i	nt	i	nt
SMILES	PGK inhibitor	PI4K2A inh	KAT2A inh	GoLoco inh red	Pin1 inhibitor	PI5P4Ka inh
O=C(Nc1nnc(-c2ccc(Cl)cc2)o1)Nc1ccccc1Cl	i	i	i	i	i	i
N/C(=N\OC(=O)c1ccc2ccccc2c1)c1ccccn1	?	-58	i	i	i	i
Cc1ccc(S(=O)(=O)CC(=O)Nc2nnc(C(C)(C)C)s2)cc1	i	i	i	nt	i	i
COc1ccc(Br)cc1/C=c1\sc2nc(-c3ccco3)nn2c1=O	?	i	?	i	nt	-58.7
CC1(C)Cc2c(sc(/N=C/N3CCCC3)c2C#N)C(C)(C)N1	i	i	i	i	i	nt
C(=N\NC1=Nc2cccc3cccc1c23)/c1ccccc1	i	i	i	i	?	i
O=C(NC1CCCC1)c1ccc2nc(-c3ccco3)c(-c3ccco3)nc2c1	i	?	i	nt	nt	-62.9
CCN1CCN(Cc2ccc(NC(=O)c3ccc(C)c(/C=C/c4cnc(Nc5cc(N6CCNCC6)nc(C)n5)cn4)c3)cc2C(F)(F)F)CC1	i	i	i	nt	?	-74
CN1C(=O)C2(NC(=O)c3ccccc3N2C)c2ccccc21 (stereo unspecified)	i	i	i	i	i	i
CCCn1c(=O)c2[nH]c(-c3ccc(OCC(=O)Nc4ccc(C(C)=O)cc4)cc3)nc2n(CCC)c1=O	nt	nt	i	i	nt	nt
N=C1S/C(=C\c2cn[nH]c2-c2ccc(F)cc2)C(=O)N1c1ccccc1F	i	i	i	i	i	-70
Cc1ccccc1NCC(=O)N/N=C\c1ccc2c(c1)OCO2	i	i	i	i	i	i
NS(=O)(=O)c1ccc(NC(=S)NC(=O)/C=C/c2cccs2)cc1	i	i	i	i	i	i
Cc1ccc(/C=C/C(=O)O)cc1S(=O)(=O)N(C)CCO	i	i	i	i	i	-64
COc1ccc(CSc2nnnn2C)cc1[N+](=O)[O-]	i	i	i	i	i	nt
Nc1nnnn1/N=C/c1ccccc1	i	i	i	nt	i	i
O=C(Nc1cccn2ncnc12)c1ccc(Cl)cc1Cl	i	i	i	i	i	i
Cc1cccc(C)c1OCC(=O)N/N=C/c1ccc2c(c1)OCO2	i	i	12.6µM	i	i	i
O=S(=O)(/N=S1\CC=CCN1S(=O)(=O)c1ccccc1)c1ccccc1 (stereo unspecified)	i	i	nt	nt	i	-50
O=c1ccc(N=Nc2ccccc2)ccc1O	i	-60	i	i	?	i
N/C(=N\OC(=O)c1ccc(Cl)cc1Cl)c1ccccn1	i	i	i	i	i	i
COc1ccc(OC)c(Nc2nc(-c3ccc(C)cc3)nc3ccccc23)c1	i	i	25µM	nt	i	nt
N#CCc1nc2ccc(S(=O)(=O)N3CCOCC3)cc2s1	i	i	i	i	?	-64
CCOC(=O)C1Nc2ccc(C(=O)O)cc2C2C=CCC12 (stereo unspecified)	?	i	i	nt	?	-69
O=c1[nH]c(Nc2ccccc2Cl)cc2ccccc12	i	i	nt	nt	i	i
SMILES	PGK inhibitor	PI4K2A inh	KAT2A inh	GoLoco inh red	Pin1 inhibitor	PI5P4Ka inh
CCSc1nnc(NC(=O)/C=C/c2ccco2)s1	i	i	i	i	i	i
Cc1cc(=O)oc2c(CN3CCC(C)CC3)c(O)c(Cl)cc12	i	i	?	22µM	?	?
COC(=O)C1=C(C)N(CCCC(=O)O)C(=O)NC1c1ccccc1Cl (stereo unspecified)	i	i	nt	nt	i	-82.0
CCOC(=O)C1(Cc2cccc(Cl)c2)CCCN(C(=O)c2cc(C)on2)C1 (stereo unspecified)	i	i	?	nt	i	i
CCOc1ccccc1/C=N/NC(=O)c1cccc(S(=O)(=O)N(CC)CC)c1	i	i	i	i	i	i
COc1ccccc1NC(=O)CNC(=O)c1ccc([N+](=O)[O-])cc1	i	i	i	i	i	i
O=C(Nc1cccc(S(=O)(=O)Nc2ccccc2F)c1)c1ccc2ccccc2n1	i	i	?	i	i	?
COc1cccc2c1C(=O)c1c(O)c3c(c(O)c1C2=O)C[C@@](O)(C(=O)CO)C[C@@H]3O[C@@H]1C[C@H](N)[C@H](O)[C@H](C)O1	nt	nt	nt	11µM	nt	nt
